PubChem BioAssay
Values joined by “and” are separate entries in the source; they are usually repeats but may differ in a detail not shown here. Identical values can stand only once. Inconclusive results are not listed. Active and inactive are the calls of the source. Unless noted, the limit is not given here; nearly all actives have AC50 up to about 30 µM.

Tests used:
[1] = viability loss in pontine glioma line – cell-based, SU-DIPG-XIII, MIPE4.0, CellTiter-Glo, qHTS, dose response (AID 1347061; cut-off not given, nearly all actives have AC50 up to about 37 µM;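 also: cells exposed to compound for 48 hours before readout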); conditions: CellTiter-Glo ATP luminescence
[2] = viability loss in pontine glioma line – cell-based, JHH-DIPG-1, MIPE4.0, CellTiter-Glo, qHTS, dose response (AID 1347062; cut-off not given, nearly all actives have AC50 up to about 27 µM;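 as to AC50: cells exposed to compound for two days before readout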); conditions: JHH-DIPG-1 viability, CellTiter-Glo ATP luminescence
[3] = viability loss in pontine glioma line – cell-based, SU-DIPG-IV, MIPE4.0, CellTiter-Glo, qHTS, dose response (AID 1347063); conditions: CellTiter-Glo ATP luminescence;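 also: compound exposure lasted 48 hours before the viability readout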
[4] = growth inhibition of DIPG cells – cell-based, MIPE4.0 library, CellTiter-Glo luminescence, qHTS (AID 1347066); conditions: SU-DIPG-VI viability, CellTiter-Glo ATP luminescence;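 also: cells exposed to compound for 48 hours before readout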
[5] = MELAS cybrid and Rieske KO viability enhancers – cell-based, MELAS cybrids, Rieske KO mouse fibroblasts, CellTiter-Glo, primary screen (AID 1508586;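 active = mean z-score across replicates of 1.96 or higher in either the MELAS or the Rieske mutant cell line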;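 also: z relative to plate mean and SD of compound and empty wells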); conditions: low glucose
[6] = viability loss with induced miR-34 in A549 – imaging, A549 dox-inducible miR-34, nuclei and caspase counts, primary screen (AID 1347080;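 active = compounds whose cell count with miR-34 switched on is under 0.7 times the count with it off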); conditions: A549 miR-34 inducible, Hoechst nuclei count, 48 h
[7] = viability loss in pontine glioma line – cell-based, SU-DIPG-XIII, MIPE5.0, CellTiter-Glo, qHTS, dose response (AID 1347064; cut-off not given, nearly all actives have AC50 up to about 23 µM;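 also: cells exposed to compound for 48 hours before the viability read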); conditions: CellTiter-Glo ATP luminescence
[8] = viability loss in pontine glioma line – cell-based, SU-DIPG-XXV, MIPE5.0, CellTiter-Glo, qHTS, dose response (AID 1347065; cut-off not given, nearly all actives have AC50 up to about 26 µM;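 also: cells exposed to compound for 48 hours before ATP readout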); conditions: CellTiter-Glo ATP luminescence
[9] = JHH-DIPG-1 glioma cell viability, MIPE5.0 library, CellTiter-Glo luminescence, qHTS (AID 1347067; cut-off not given, nearly all actives have AC50 up to about 26 µM;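 also: cells exposed to compound for 48 hours before readout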); conditions: JHH-DIPG-1 glioma viability, CellTiter-Glo ATP luminescence
[10] = growth inhibition of DIPG cells – cell-based, MIPE5.0 library, qHTS (AID 1347068; cut-off not given, nearly all actives have IC50 up to about 30 µM;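 as to IC50: cells exposed to compound for 48 hours before viability readout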); conditions: SU-DIPG-XXV viability
[11] = compounds altering HSF1 focus formation in cells – imaging, Selleck Cancer Library (AID 1347162; in the data active = plate-normalised HSF1 focus index below about 0.46); conditions: human cells, HSF1 nuclear foci imaging, at 10 µM; SSMD: measured here: HSF1 foci SSMD mean; cell count: measured here: cell number; plate-normalised HSF1 focus index: stronger effect = lower value
[12] = growth inhibition, single agent or in combination, cell-based, chromothripsis tumors, cisplatin or BGB combos (AID 1671449; in the data active = inhibition above about 80%;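 also: cells exposed for 96 hours; 0% = vehicle DMSO and 100% = killing by high DMSO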); conditions: LFS_MB_P medulloblastoma cells
[13] = growth inhibition, single agent and combos, cell-based, chromothripsis tumors, cisplatin or BGB combos (AID 1671450; in the data active = inhibition above about 80%;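 also: cells exposed to compound for four days; 0% = vehicle DMSO and 100% = cell killing by high DMSO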); conditions: HDN33 neuroblastoma cells, stronger effect = higher value
[14] = growth inhibition, single agents and combos, ICB984, cell-based, cisplatin or BGB combos, synergistic combos for chromothripsis tumors (AID 1671451; call rule not given here;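 also: cells exposed for 96 hours before readout; 0% = vehicle DMSO and 100% = killing by high DMSO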); conditions: ICB984 medulloblastoma cells, drug combinations, stronger effect = higher value
[15] = growth inhibition, single agents and combos, HTB85, cell-based, BGB or cisplatin IC20 combos, synergistic combos for chromothripsis tumors (AID 1671453; in the data active = inhibition above about 80%;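 also: cells exposed for 96 hours before readout; 0% = vehicle DMSO and 100% = high DMSO killing control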); conditions: HTB85 osteosarcoma cells, drug combinations, stronger effect = higher value
[16] = growth inhibition, MDA-MB-436, cell-based, BGB or cisplatin combos, synergistic combos for chromothripsis tumors (AID 1671458; call rule not given here;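 also: cells exposed for 96 hours; 0% = vehicle DMSO and 100% = killing by high DMSO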); conditions: MDA-MB-436 breast carcinoma growth inhibition, drug combinations, stronger effect = higher value
[17] = BT084 cell growth, single and combined drugs, ICGC_MB145, cisplatin and BGB IC40 combos (AID 1671461; in the data active = inhibition above about 80%;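 also: cells exposed to drugs for 96 hours; 0% = vehicle DMSO and 100% = high DMSO full killing control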); conditions: BT084 medulloblastoma cells, drug combinations, stronger effect = higher value
[18] = RCMB18 cell growth, single agent and combined, cisplatin and BGB IC40 combos (AID 1671462; in the data active = inhibition above about 80%;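 also: cells exposed to compound for four days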); conditions: RCMB18 medulloblastoma cells, stronger effect = higher value
[19] = CRL1545 cell growth, single agent and combined, cisplatin and BGB IC20 combos (AID 1671464; in the data active = inhibition above about 80%;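 also: cells exposed to compound for 96 hours before readout; 0% = vehicle DMSO and 100% = high DMSO killing control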); conditions: CRL1545 osteosarcoma cells, stronger effect = higher value
[20] = MELAS cybrid survival, CellTiter-Glo 48 h, stronger effect = higher value
[21] = Rieske KO mouse fibroblast survival, CellTiter-Glo 72 h
[22] = stronger effect = lower value, cell number ratio, induced over uninduced
[23] = measured here: relative caspase fold change +Dox/-Dox
[24] = measured here: total cells with miR-34 induction, stronger effect = lower value
[25] = measured here: total cells without miR-34 induction
[26] = measured here: with BGB IC20 combination, at 0.5 µM
[27] = measured here: with cisplatin IC20 combination, at 0.5 µM

## CCCCCCCCCCCCCCCC(=O)OC[C@@H](NC(=O)C(Cl)Cl)[C@H](O)c1ccc([N+](=O)[O-])cc1
[1]
  outcome: inactive
[2]
  outcome: inactive
[3]
  outcome: inactive
[4]
  outcome: inactive

## CC(C)CN(C[C@@H](O)[C@H](Cc1ccccc1)NC(=O)O[C@H]1CO[C@H]2OCC[C@H]21)S(=O)(=O)c1ccc(N)cc1
[1]
  AC50: 20.9 µM (active)
[2]
  outcome: inactive
[3]
  outcome: inactive
[4]
  AC50: 23.5 µM (active)
[5]; [20]
  z-score: 0.705 (inactive)
[5]; [21]
  z-score: 0.765

## CC(O)C1C(=O)N2C(C(=O)O)=C(SC3CNC(C(=O)N(C)C)C3)C(C)C12 (stereo unspecified)
[1]
  outcome: inactive
[2]
  outcome: inactive
[3]
  outcome: inactive
[4]
  outcome: inactive
[6]; [22]
  fold change: 0.9 (inactive) and 0.956 (inactive)
[6]; [23]
  fold change: 2.32 and 0.899
[6]; [24]
  cell count: 9280 and 7430
[6]; [25]
  cell count: 10300 and 7780
[5]; [20]
  z-score: -0.432 (inactive)
[5]; [21]
  z-score: 0.361

## O=C(Nc1ncc(SCCN2CCCC2)s1)[C@]1(c2ccc(S(=O)(=O)C3CC3)cc2)C[C@H]1C1CCCCC1
[1]
  outcome: inactive
[2]
  AC50: 14.8 µM (active)
[7]
  AC50: 16.6 µM (active)
[8]
  AC50: 9.34 µM (active)
[4]
  AC50: 20.9 µM (active)
[9]
  AC50: 11.8 µM (active)
[10]
  IC50: 20.9 µM (active)

## CCn1c(C(=O)N(C2CC2)C2CC2)cc2c3c(ncn3C)c(Nc3cc(C)n(C)n3)nc21
[1]
  outcome: inactive
[2]
  outcome: inactive
[3]
  outcome: inactive
[4]
  outcome: inactive
[10]
  outcome: inactive

## C[N+]1(C)[C@@H]2CC(OC(=O)C(O)(c3cccs3)c3cccs3)C[C@H]1[C@@H]1O[C@@H]12 (stereo partly specified)
[1]
  outcome: inactive
[2]
  outcome: inactive
[3]
  outcome: inactive
[4]
  outcome: inactive
[6]; [22]
  fold change: 0.899 (inactive)
[6]; [23]
  fold change: 1.32
[6]; [24]
  cell count: 10300
[6]; [25]
  cell count: 11500
[5]; [20]
  z-score: -0.0486 (inactive)
[5]; [21]
  z-score: -0.119

## O=C(C=CC#Cc1cccc(NS(=O)(=O)c2ccccc2)c1)NO
[1]
  AC50: 14.8 µM (active)
[2]
  AC50: 9.35 µM (active)
[3]
  AC50: 4.18 µM (active)
[4]
  AC50: 18.7 µM (active)

## N#CC[C@H](C1CCCC1)n1cc(-c2ncnc3[nH]ccc23)cn1
[1]
  outcome: inactive
[2]
  outcome: inactive
[3]
  outcome: inactive
[4]
  outcome: inactive
[10]
  outcome: inactive
[11]
  SSMD: 3.63
  cell count: 7430
  plate-normalised HSF1 focus index: 1.23 (inactive)

## CNC(=O)CN1CCC(Oc2cc3c(Nc4cccc(Cl)c4F)ncnc3cc2OC)CC1
[1]
  outcome: inactive
[2]
  outcome: inactive
[3]
  outcome: inactive
[4]
  outcome: inactive
[9]
  outcome: inactive
[10]
  outcome: inactive
[6]; [22]
  fold change: 0.965 (inactive)
[6]; [23]
  fold change: 1.05
[6]; [24]
  cell count: 5230
[6]; [25]
  cell count: 5420
[5]; [20]
  z-score: -0.464 (inactive)
[5]; [21]
  z-score: -0.429

## Cn1c(N2CCCCS2(=O)=O)nc(C(=O)NCc2ccc(F)cc2)c(O)c1=O
[1]
  outcome: inactive
[2]
  outcome: inactive
[3]
  outcome: inactive
[4]
  outcome: inactive
[6]; [22]
  fold change: 0.915 (inactive)
[6]; [23]
  fold change: 0.973
[6]; [24]
  cell count: 7350
[6]; [25]
  cell count: 8040
[5]; [20]
  z-score: -0.418 (inactive)
[5]; [21]
  z-score: 0.522

## C=C1/C(=C/C=C2\CCCC3(C)[C@@H]([C@H](C)/C=C/C=C/C(O)(CC)CC)CC[C@@H]23)C[C@@H](O)C[C@@H]1O (stereo partly specified)
[1]
  AC50: 18.7 µM (active)
[2]
  AC50: 20.9 µM (active)
[3]
  AC50: 16.6 µM (active)
[10]
  outcome: inactive

## COc1ccc2cc([S+]([O-])Cc3ncc(C)c(OC)c3C)nc2c1
[1]
  outcome: inactive
[2]
  outcome: inactive
[3]
  outcome: inactive
[4]
  outcome: inactive

## CC(C(C)N1CC(=O)NC(=O)C1)N1CC(=O)NC(=O)C1 (stereo unspecified)
[1]
  outcome: inactive
[2]
  outcome: inactive
[3]
  outcome: inactive
[4]
  outcome: inactive
[9]
  outcome: inactive
[10]
  outcome: inactive

## O=C(O)C(O)Cc1ccc(O)c(O)c1 (stereo unspecified)
[1]
  outcome: inactive
[2]
  outcome: inactive
[3]
  outcome: inactive
[4]
  outcome: inactive
[10]
  outcome: inactive
[6]; [22]
  fold change: 0.928 (inactive)
[6]; [23]
  fold change: 0.6
[6]; [24]
  cell count: 9530
[6]; [25]
  cell count: 10300
[5]; [20]
  z-score: -0.385 (inactive)
[5]; [21]
  z-score: 0.0393

## Nc1ncnc2c1ncn2[C@@H]1O[C@@H](CO)[C@H](O)[C@@H]1O
[1]
  outcome: inactive
[2]
  outcome: inactive
[3]
  outcome: inactive
[4]
  outcome: inactive

## CC(C)OC(=O)[C@H](C)N[P@](=O)(OC[C@H]1O[C@@H](n2ccc(=O)[nH]c2=O)[C@](C)(F)[C@@H]1O)Oc1ccccc1
[1]
  outcome: inactive
[2]
  outcome: inactive
[3]
  outcome: inactive
[4]
  outcome: inactive
[9]
  AC50: 2.63 µM (active)
[10]
  outcome: inactive
[12]; at 0.5 µM, stronger effect = higher value
  inhibition: -27.6% (inactive)
[12]; measured here: combination with BGB IC20, at 0.005 µM
  inhibition: -8.86%
[12]; measured here: combination with BGB IC40, at 0.005 µM
  inhibition: -29.9%
[12]; measured here: combination with BGB IC40, at 0.05 µM
  inhibition: -32.6%
[12]; measured here: combination with cisplatin, at 0.5 µM, stronger effect = higher value
  inhibition: -25.8%
[12]; measured here: combination with cisplatin, at 5 µM, stronger effect = higher value
  inhibition: -29.3%
[13]; BGB combo, at 5 µM
  inhibition: -36.1%
[13]; at 0.5 µM
  inhibition: -7.68% (inactive)
[13]; cisplatin combo, at 5 µM
  inhibition: -4.94%
[13]; [26]
  inhibition: -9.88%
[13]; [27]
  inhibition: 5.66%
[13]; single agent, at 5 µM
  inhibition: -12.1%
[14]; BGB IC20 combo, at 0.005 µM
  inhibition: -18%
[14]; BGB IC40 combo, at 0.005 µM
  inhibition: -9.03%
[14]; BGB IC40 combo, at 0.05 µM
  inhibition: -19.6%
[14]; at 0.5 µM
  inhibition: -6.96% (inactive)
[14]; cisplatin combo, at 0.05 µM
  inhibition: -25.8%
[14]; cisplatin combo, at 0.5 µM
  inhibition: -2.19%
[14]; cisplatin combo, at 5 µM
  inhibition: -12.1%
[14]; measured here: 5 uM single agent, at 5 µM
  inhibition: -20.9%
[15]; at 0.5 µM
  inhibition: 14.1% (inactive)
[15]; measured here: with BGB IC20, at 0.5 µM
  inhibition: 45.6%
[15]; measured here: with BGB IC20, at 5 µM
  inhibition: 9.23%
[15]; measured here: with cisplatin IC20, at 0.5 µM
  inhibition: -3.56%
[15]; measured here: with cisplatin IC20, at 5 µM
  inhibition: 2.16%
[15]; single agent, at 5 µM
  inhibition: 7.57%
[16]; at 0.5 µM
  inhibition: -14.4% (inactive)
[16]; measured here: BGB combination, at 0.5 µM
  inhibition: -6.51%
[16]; measured here: BGB combination, at 5 µM
  inhibition: -8.4%
[16]; measured here: cisplatin combination, at 0.5 µM
  inhibition: -26.3%
[16]; measured here: cisplatin combination, at 5 µM
  inhibition: -27.6%
[17]; at 0.5 µM
  inhibition: -5.65% (inactive)
[17]; cisplatin combination, at 0.5 µM
  inhibition: -1.58%
[17]; cisplatin combination, at 5 µM
  inhibition: -68.9%
[17]; measured here: BGB IC40 combination 0.05 uM, at 0.05 µM
  inhibition: -37.9%
[17]; single agent, at 5 µM
  inhibition: 12.2%
[18]; at 0.5 µM
  inhibition: -12.6% (inactive)
[18]; cisplatin combo, at 5 µM
  inhibition: -10.4%
[18]; measured here: BGB IC40 combination, at 0.05 µM
  inhibition: -14.6%
[18]; measured here: combination with cisplatin, at 0.5 µM
  inhibition: 5.31%
[18]; single agent, at 5 µM
  inhibition: -3.36%
[19]; at 0.5 µM
  inhibition: 22.4% (inactive)
[19]; [26]
  inhibition: 2.82%
[19]; [27]
  inhibition: 31.1%
[19]; single agent, at 0.05 µM
  inhibition: -4.05%
[19]; single agent, at 5 µM
  inhibition: -21.1%

## NC1CCC(Nc2nc(Nc3ccc(C(=O)N4CCCCC4)cc3)c3ncn(-c4cccc(F)c4)c3n2)CC1 (stereo unspecified)
[1]
  outcome: inactive
[2]
  outcome: inactive
[3]
  outcome: inactive
[4]
  outcome: inactive
